Laboratory results: PubChem BioAssay AID540254 (Southern Research Specialized Biocontainment Screening …, 2011)
Hit rate of the full screen: of about 1,800 compounds, fewer than 10 were called active. How the calls were made is not given here. Only a sample is shown. Entries with a potency or affinity are not part of this list.

assay: antiviral activity against H1N1 influenza, dose response, cell-based, strain KY180 (AID 540254); settings: H1N1 KY180 influenza antiviral cell-based screen; series mostly up to 40 µM

Row | SMILES | outcome
1 | O=C(Nc1nc(-c2ccccn2)cs1)C1COc2ccccc2O1 (centres undefined) | inactive
2 | CC(=O)N/N=C(\C)c1cccc(NC(=O)c2cccs2)c1 | inactive
3 | O=C(Nc1nc2c(s1)CCCC2)C1COc2ccccc2O1 (centres undefined) | inactive
4 | Cn1c(=O)c2[nH]c(NN=Cc3ccc(Br)cc3)nc2n(C)c1=O | inactive
5 | COc1ccc(C(=O)NC(=S)NNC(=O)c2cnccn2)cc1OC | inactive
6 | COC(=O)c1ccccc1NC1=C/C(=N\S(=O)(=O)c2ccc(C(=O)O)cc2)c2ccccc2C1=O | inactive
7 | CCNC(=S)NNC(=O)c1ccccn1 | inactive
8 | O=c1c2ccccc2ncn1Cc1ccco1 | inactive
9 | Oc1c(CN2CCCCC2)ccc2cccnc12 | inactive
10 | COCc1cc(C)nc(SCC(=O)Nc2ccc3c(c2)n(C)c(=O)n3C)c1C#N | inactive
11 | Nc1ccccc1C(=O)NCc1ccc(Cl)cc1 | inactive
12 | Nc1nc(SCc2ccc([N+](=O)[O-])cc2)nc2nc3c(cc12)CCCC3 | inactive
13 | CCN(CC)CCNc1nc2cc(OC)c(OC)cc2c2nc(-c3ccccc3)nn12 | inactive
14 | Cc1cc(N(C)N)nc(NC(=O)NS(=O)(=O)c2ccccc2Cl)n1 | inactive
15 | Cn1cc(S(=O)(=O)Nc2ccc(Br)cc2F)c(=O)n(C)c1=O | inactive
16 | O=C(NCC1CCCO1)C(=O)N/N=C/c1cc(Cl)ccc1O (centres undefined) | inactive
17 | O=C(NCCCN1CCOCC1)C(=O)N/N=C/c1ccccc1O | inactive
18 | Cc1ccc(OCCn2c(C3CC(=O)N(Cc4ccccc4)C3)nc3ccccc32)cc1 (centres undefined) | inactive
19 | CCOC(=O)c1cnc(-n2[nH]c(C)c(Cc3ccccc3)c2=O)[nH]c1=O | inactive
20 | Cc1ccc(C(c2nnnn2Cc2cccs2)N2CCN(Cc3ccc4c(c3)OCO4)CC2)cc1 (centres undefined) | inactive
21 | COc1cc(/C=C2\SC(c3ccccc3)=NC2=O)cc(Cl)c1O | inactive
22 | COC(=O)C1CCN(C(=O)Cc2ccc(C)cc2)CC1 | inactive
23 | COc1ccc(Cc2nnc(N/N=C/c3ccc(O)cc3)[nH]c2=O)cc1OC | inactive

Row | SMILES | outcome
24 | CC1CC(=O)N(C)c2ccc([N+](=O)[O-])cc2N1 (centres undefined) | inactive
25 | O=C(c1cc2ccccc2o1)N1CCCCCC1 | inactive
26 | COc1cc(OC)cc(C(=O)NC(=S)NNC(=O)c2cnccn2)c1 | inactive
27 | CC1CCCC(C)N1c1nnc(NC(=O)Cn2c(=O)oc3ccccc32)s1 (centres undefined) | inactive
28 | Fc1ccc(-[n+]2nc(Nc3ccccc3)sc2-c2c(Cl)cccc2Cl)cc1 | inactive
29 | CC1NC(=O)NC1CCCCCC(=O)Nc1ccc(F)cc1 (centres undefined) | inactive
30 | CCc1nnc(SCC(=O)N2CCc3ccccc32)n1CC | inactive
31 | O=C(CNCc1ccccn1)Nc1cc(S(=O)(=O)N2CCCCC2)ccc1Cl | inactive
32 | Cc1nc2sccn2c(=O)c1S(=O)(=O)N1CCN(c2ccc(F)cc2)CC1 | inactive
33 | O=C1NC(c2ccccn2)Nc2sc3c(c21)CCC3 (centres undefined) | inactive
34 | COc1cccc(/C=N/NC(=O)CCCC(=O)NC2CCCCC2)c1 | inactive
35 | CCOC(=O)Cn1c(=O)oc2cc(S(=O)(=O)NCc3ccccn3)ccc21 | inactive
36 | COc1cccc(C2c3c(oc4ccc(Cl)cc4c3=O)C(=O)N2c2cc(C)on2)c1OC (centres undefined) | inactive
37 | CC(/C=N/NC(=O)c1ccc(Cn2cc([N+](=O)[O-])cn2)o1)=C\c1ccccc1 | inactive
38 | CCOc1ccc(C(=O)NCCn2cc(SCC(=O)Nc3cc(C)on3)c3ccccc32)cc1 | inactive
39 | O=C(N/N=C/c1ccc([N+](=O)[O-])cc1)c1ccccc1OCc1ccccc1 | inactive
40 | CC(=O)Cc1nsc(NC(=O)c2ccc(-c3cc(C(F)(F)F)ccc3Cl)o2)n1 | inactive
41 | CCCCC(=O)NC(c1ccc(N(C)C)cc1)c1ccc2cccnc2c1O (centres undefined) | inactive
42 | CC(C)COC(=O)c1ccc2c(c1O)C(=O)c1ccccc1C2=O | inactive
43 | O=C(CSc1ccccc1)Nc1nnc(/C=C/c2ccccc2)s1 | inactive
44 | CCOC(=O)CCSCC(=O)Nc1nnc(C)s1 | inactive
45 | COc1ccc(C(CNC(=O)CN2C(=O)NC3(CCCC3)C2=O)N(C)C)cc1 (centres undefined) | inactive
46 | COc1ccc(C(=O)COC(=O)CN2CC(=O)Oc3ccccc32)cc1Br | inactive

Row | SMILES | outcome
47 | O=C(NC1CCCC1)C(c1cccnc1)N(C(=O)c1csnn1)c1ccccc1Cl (centres undefined) | inactive
48 | CCOC(=O)C1=C(C)N(C)C(C)=C(C(=O)OCC)C1c1ccncc1 | inactive
49 | O=[N+]([O-])c1ccc(CSc2ccc(-c3ccccn3)nn2)cc1 | inactive
50 | O=C(NN=C1CCCCCC1)c1cccs1 | inactive
51 | CCOC(=O)C1CCN(c2c(NC3CCCCCCC3)c(=O)c2=O)CC1 | inactive
52 | CC(C)C(=O)N(c1cc2sc(=O)oc2c2ccccc12)S(=O)(=O)c1cccs1 | inactive
53 | CN1C(=O)/C(=C\c2cc(N=Nc3ccccc3)ccc2O)SC1=S | inactive
54 | CCCC(=O)OC(C(=O)Nc1cc(C(F)(F)F)ccc1Cl)c1ccccc1 (centres undefined) | inactive
55 | Cc1ccccc1-c1nc(CN2CCC(C(=O)N3CCC(C(N)=O)CC3)CC2)c(C)o1 | inactive
56 | O=C(O)c1ccc(-n2nnnc2Oc2cccc3cccnc23)cc1 | inactive
57 | Cc1ccc(NC(=O)C2CCCN(c3ncccn3)C2)cc1F (centres undefined) | inactive
58 | CN(C)S(=O)(=O)c1cccc(NC(=O)CNCc2ccccn2)c1 | inactive
59 | COc1ccc(C)cc1NC(=O)CSc1ccc(-c2ccccn2)nn1 | inactive
60 | COc1ccc(N2CCN(CCCNS(=O)(=O)c3ccc4c(c3)oc(=O)n4C)CC2)cc1 | inactive
61 | COc1ccc(N2CCN(CCCNC(=O)c3cc4sccc4n3C)CC2)cc1 | inactive
62 | COc1ccc(N2CCN(C(=O)c3cccc(Cn4cc(Cl)cn4)c3)CC2)cc1 | inactive
63 | COc1ccccc1-c1c(C)nn2c(N3CCN(Cc4ccccc4)CC3)cc(C)nc12 | inactive
64 | Cc1ccc(C)c(N=Nc2nc3ccccc3n2C)c1 | inactive
65 | NS(=O)(=O)c1ccc(NC(=O)Nc2ccc3c(c2)OCO3)cc1 | inactive
66 | COc1ccc(/C=N\NC(=O)c2cc(O)c(O)c(O)c2)cc1COc1ccc(C(=O)OCC(C)C)cc1 | inactive
67 | Cc1ccc(-c2csc(NC(=O)c3cccc(N4C(=O)CCC4=O)c3)n2)o1 | inactive
68 | Cc1cc2cc(CNC(=O)c3ccc(S(=O)(=O)N4CCCC4)cc3)ccc2n1C | inactive
69 | Cc1cc(C)c(NN=c2c(=O)c3ccccc3c2=O)c(C)c1 | inactive
